Assay outcomes as filed in PubChem BioAssay.
TCR activator: activates T cell receptor signaling; primary human leukocytes, anti-CD3, IL-2 HTRF, 48 h; Potency, µM (series often up to 9.22 µM), usual class: activators; 330,000 tested, under 10 active; AID 504894
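Activity was scored as IL-2 release from primary human leukocytes given only a TCR signal (a-CD3 beads) plus compound for 48 hr. Detection used a two-antibody HTRF format read at 665nm.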
Sfp PPTase inh: inhibitors of Bacillus subtilis Sfp phosphopantetheinyl transferase; Q9F4F7; Biochemical Sfp PPTase activity, qHTS; Potency, µM, actives largely listed as inhibitors; 310,000 compounds, 3.5% hits;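 further: the enzyme is Sfp with the accession as filed and its product quenches rhodamine fluorescence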
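After 15 min at room temperature with compound, 15 nM Sfp received 5 uM rhodamine-CoA plus 12.5 uM BHQ-2-ybbR (50 mM Hepes pH 7.6, 10 mM MgCl2). Rate came from the fluorescence difference over 30 min, ex 525/em 598 nm.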
ClpP mod: qHTS Assay for Activators of ClpP; purified B. subtilis ClpP, FRET peptide cleavage, 20 min; 340,000 compounds, 1.9% hits; AID 651965, 2013; Potency, µM (highest dose often 57.5 µM); ATP-dependent Clp protease proteolytic subunit (Bacillus subtilis (strain 168)), P80244; active means well fitted falling curve with a large enough effect; inconclusive means small, poorly fitted or top-dose-only effect; inactive means no such curve, though single readings can be large or run the other way; further: the source files actives as falling curves though it sought activators and does not explain the sign; nearly all actives have a fitted effect of over 65% in size
Target sequence (P80244 whole entry, looked up): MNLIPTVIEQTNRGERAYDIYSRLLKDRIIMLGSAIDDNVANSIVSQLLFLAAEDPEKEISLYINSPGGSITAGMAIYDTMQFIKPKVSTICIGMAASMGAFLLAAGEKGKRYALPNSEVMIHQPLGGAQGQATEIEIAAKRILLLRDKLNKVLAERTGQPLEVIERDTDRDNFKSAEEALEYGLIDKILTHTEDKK
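Purified B. subtilis ClpP, 10 microg/mL final in Tris/HCl pH8 with KCl, BSA, glycerol and Tween-20, cleaved an Abz/nitrotyrosine-quenched decapeptide. Fluorescence (ex 320, em 430) was read at 0 and 20 min at room temperature. Delta was normalized to 5.8 microM ADEP and DMSO/no-enzyme controls.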
uPA generation: cell surface uPA generation inhibition; Potency, µM (doses to about 38.3 µM), most hits filed as inhibitors; 330,000 compounds, 0.31% hits; cell surface uPA generation assay, qHTS; active means well fitted inhibition curve with a large enough effect; inconclusive means small, poorly fitted or top-dose-only effect; inactive means no such curve, though single readings can be large or run the other way; tested in mouse RAW 264.7 cells; further: nearly all actives have a fitted effect of over 55% in size
Numbers stand for hits; - = inactive; ? = inconclusive; . = no result shown; ! = not confirmed by another sample. Hits are enriched below; roughly 4.2% of the tested compounds scored in any of these assays. Unless noted, the call rests on the fitted dose curve; in most records, active means well fitted curve in the direction sought with a large enough effect; inconclusive means small, poorly fitted or top-dose-only effect, or another doubt; inactive means no such curve, though single readings can be large; an effect the other way counts as inactive or inconclusive.

SMILES	TCR activator	Sfp PPTase inh	ClpP mod	uPA generation
O=C(NCc1ccccc1CN1CCCC1)c1ccc(Cl)c(S(=O)(=O)N2CCCC2)c1	-	.	-	-
Cc1ccc(-c2nn(-c3cccc(F)c3)cc2CN(Cc2nccn2C)C(C)C)o1	-	40µM	.	-
CCCCNC(=O)[C@@H]1CC=C[C@@H]2CCN(CCCC)C(=O)[C@@H]21	.	.	-	.
COc1ccc(C2CC(=O)N3CN(C4CCCCC4)CSC3=C2C#N)c(OC)c1 (centres undefined)	.	.	-	.
O=C(NC(=S)N1CCCc2ccccc21)c1ccc(Br)cc1	-	45µM	?	-
CC1CCC2C(=O)N(c3ccc(C(=O)Oc4cccc5cccnc45)cc3)C(=O)C2C1 (centres undefined)	-	10µM	-	-
O=C1N=C(c2ccccc2)S/C1=C\c1cccs1	-	35µM	-	-
CCCNC(=O)c1cn(CC)c2cc(N3CCN(C(=O)c4ccco4)CC3)c(F)cc2c1=O	-	-	-	-
COc1cc(NC(C)=O)c2ncccc2c1NC(C)=O	-	-	-	-
N#CC(=Cc1ccccn1)c1nc(-c2ccc(Cl)cc2)cs1	.	.	25.1µM	.
Cc1ccc(NC(=O)Cn2c(=O)n(Cc3nc(-c4ccccc4)no3)c(=O)c3cc4c(cc32)OCO4)cc1F	.	.	-	.
COc1cc(-c2noc(CSc3nc(-c4ccccc4)cc(=O)[nH]3)n2)cc(OC)c1OC	.	.	-	.
CN(CC(=O)N1CCN(Cc2ccccc2)CC1)S(=O)(=O)c1cccc2nsnc12	-	-	-	?
Cc1ncc(CO)c(/C=N/NC(=S)Nc2cccc(Cl)c2)c1O	-	50µM	-	-
CCCN=C(C)c1c(-c2ccccc2)[nH]n(-c2nc3ccccc3s2)c1=O	.	-	-	-
CCOc1cc(C2CC(=O)N3CN(C4CCCCC4)CSC3=C2C#N)ccc1O (centres undefined)	-	3.5µM	-	-
OC[C@@H]1CN(Cc2ccc3c(c2)OCO3)C[C@H](n2cnc3c(NC4CCC4)ncnc32)O1	.	.	-	.
N#CC1=C(N)SC(N)=C(C#N)C1CCc1ccccc1	-	?	32µM	-
N#C/C(=C\c1cc(O)c(O)c(O)c1)C(N)=O	-	3.55µM	-	-
O=C(Cn1c(-c2ccccc2Cl)nc2ccccc21)Nc1cccc(Cl)c1	-	-	-	-
ONCc1ccccc1	.	12.6µM	.	.
Cc1cccc(NC(=O)C2CCN(S(=O)(=O)c3ccc4[nH]c5c(c4c3)CCCCC5)CC2)c1	.	.	-	.
CCc1ccccc1Oc1nc(NCCOC)nc2cc(-c3ccccc3)sc12	.	.	22.4µM	.
CCc1cccc2sc(N3CCN(C(=O)c4ccc([N+](=O)[O-])o4)CC3)nc12	-	.	-	7.9µM
COc1ccc(-c2cn(-c3ccc(C)cc3)c(S(=O)(=O)CC(=O)Nc3ccccc3)n2)cc1	.	.	-	.
SMILES	TCR activator	Sfp PPTase inh	ClpP mod	uPA generation
CCOc1ccc(C(=S)N2CCCC2)cc1	-	-	-	-
CCCCn1c(-c2csc(C(C)C)c2)n[nH]c1=S	-	-	-	-
Fc1ccc(/C=C/c2ccc3ccccc3n2)cc1	.	.	-	.
CC1=C(C(=O)OCc2ccccc2)C(c2ccc([N+](=O)[O-])cc2)NC(=O)N1CCCCCC(=O)O (centres undefined)	-	45µM!	-	-
O=C(NC(=S)N1CCCc2ccccc21)c1ccc(Cl)cc1	-	22µM	-	-
CCC(=O)N1CCN(c2cc3c(cc2F)c(=O)c(C(=O)O)cn3CC)CC1	-	.	.	-
Cc1ccccc1-c1cc(Nc2ccccc2)ncn1	.	-	.	.
O=C(Nc1nnc(-c2ccco2)s1)C1CC1	-	-	32µM	-
CC(C)c1ccc(C2CC(=O)N3CN(Cc4ccco4)CSC3=C2C#N)cc1 (centres undefined)	-	2.2µM	-	-
COC(=O)c1scc(-c2ccc(C)cc2)c1S(=O)(=O)Nc1ccc(NC(C)=O)cc1	.	.	-	.
CC(c1ccco1)N(C(=O)c1cccc(S(=O)(=O)N(C)C)c1)c1ccccn1 (centres undefined)	-	-	.	-
Fc1cccc(C[n+]2csc3ccccc32)c1	-	20µM	-	-
COc1ccccc1C(c1c(O)cc(C)n(Cc2ccco2)c1=O)N1CCCCC1 (centres undefined)	.	.	-	.
c1ccc(CNc2nc3ccccc3c3nc(-c4ccccc4)nn23)cc1	.	.	25µM	.
Cc1ccc(S(=O)(=O)/N=C(\N)Nc2nc(C)c3ccc(C)cc3n2)cc1	.	-	?	?
CC1=C(C(=O)OCC(Cl)(Cl)Cl)N2C(=O)C(NC(=O)Cc3ccccc3)C2SC1 (centres undefined)	-	?	.	-
CCc1ccc(NC(=O)CSc2nc(-c3ccccc3Cl)nc3c2Cc2c(CO)cnc(C)c2O3)cc1	.	.	-	.
COc1ccc(S(=O)(=O)N2CCN(C(=O)CSC(=S)N3CCCC3)CC2)cc1	.	.	-	-
Cc1ccc(N2CCN(C(=O)c3cccs3)CC2)cc1C	.	50µM	-	-
O=C(O)c1cc(S(=O)(=O)N2CC3CC3C2C(=O)O)c(Cl)cc1Cl (centres undefined)	-	-	-	-
CCOc1ccc(-c2nnc(-c3ccccc3)o2)cc1	-	-	28.2µM	-
CC(=O)Nc1nc(-c2ccccc2)c(-c2ccccc2)s1	.	.	-	.
Nc1c(C(=O)NC2CCCC2)c2nc3ccccc3nc2n1N	-	32µM	-	-
COC(=O)c1ccccc1NC(=O)CCC(=O)N1CC(C)Sc2ccccc21 (centres undefined)	.	.	-	.
Cc1cccc(C(=O)NNC(=O)/C=C/C(=O)O)c1	-	-	-	-
SMILES	TCR activator	Sfp PPTase inh	ClpP mod	uPA generation
Oc1ccc2c(c1)OCC1(O)Cc3cc(O)c(O)cc3C21 (centres undefined)	-	-	-	?
CC(=O)NC1Sc2ccccc2N=C1c1ccccc1 (centres undefined)	-	16µM	-	-
Cc1occc1C(=O)N/N=C/c1ccccn1	-	63.1µM	-	?
Oc1ccccc1CNc1cnc2ccccc2c1	-	-	28µM	-
CCOC(=O)c1c(NC(=O)OC)sc(C(=O)N(CC)CC)c1C	-	22µM	-	-
O=C(NC1CC(=O)N(c2ccc(Cl)cc2)C1)c1ccc2c(c1)OCO2 (centres undefined)	.	.	-	.
CCCN(CCC)CCCNC(=O)c1cc2c(=O)n(CC)c3ccccc3c2s1	-	-	.	-
CCCn1c2ccc(C)cc2c2n[nH]c(=S)nc21	-	39.8µM	-	-
CCOC(=O)c1c(-c2ccc(F)cc2)csc1NC(=O)C1CC=CCC1C(=O)O (centres undefined)	-	40µM	.	-
O=C1c2ccccc2C2N1CCCN2C(=O)c1sc2ccccc2c1Cl (centres undefined)	.	.	-	.
Cc1cc(C)c(NC(=O)Cn2ccn(-c3cccc(Cl)c3)c(=O)c2=O)c(C)c1	.	.	-	.
COc1ccc(/C=N/Nc2nncc3ccccc23)cc1	-	50µM	.	-
c1ccc(Nc2scc(-c3ccccc3)[n+]2Cc2ccco2)cc1	-	20µM	-	-
Cc1ccc(-c2nc3ccc(Cl)cn3c2Nc2ccccc2C)s1	.	.	-	.
COc1ccc(C(=O)NCc2oc(-c3ccccc3)cc2C(=O)O)cc1	-	25µM	-	-
Cc1ccc(OCc2ccc(-c3nc(C#N)c(N4CCC(C)CC4)o3)o2)cc1	.	.	-	.
CCN(CC)c1ccc(C=Nc2ccc(C)cc2C)c(O)c1	-	-	.	-
CC(C)C(=O)N1CCC1(C)C(=O)Nc1ccc2[nH]ccc2c1 (centres undefined)	.	.	-	.
CCCNC(=O)Cn1c(SCc2ccccc2C)nc2ccncc21	.	.	-	.
CC(=O)Nc1ccc(NS(=O)(=O)c2c(Cl)cccc2Cl)cc1	-	79.4µM	-	-
COC(=O)Cc1[nH]n(-c2nc3ccccc3s2)c(=O)c1C(C)=Nc1ccc(C)cc1	.	56.2µM	.	-
Cc1ccc(Nc2nnc(SCC(=O)NCCN3C(=O)CSC3=O)s2)cc1C	-	-	-	5.01µM
N#Cc1nc(-c2ccc(OCc3ccccc3)cc2)oc1NCc1cccnc1	-	-	?	-
